According to PubChem BioAssay:
Activity calls are given as the source filed them.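 How the source made its calls, unless noted: active means inhibition of the reporter signal at or above 50%; inactive means inhibition below 50%.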

Assays:
[1] = inhibitors of TNFa-induced NFkB p65 translocation, primary screen, imaging, HUVEC, MLSMR starter and 10KST1 sets (AID 438;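 active means inhibition above 20% together with a positive visual image hit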;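 further: compound added about 3h40 before a 20 min TNFalpha stimulation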;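 on inhibition: signal is the nuclear over cytoplasmic p65 intensity ratio per well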); conditions: HUVEC TNFa-induced p65 nuclear translocation; cell count: measured here: nuclei count (cytotoxicity indicator), at 2.08 µM unless noted; inhibition: at 2 µM, stronger effect = higher value unless noted
[2] = inhibitors of mutant huntingtin aggregation, primary screen, imaging, exon1htt(103Q)mCFP cells, high-content imaging (AID 483;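 active means visual image review flags a hit and inhibition of aggregation exceeds 20%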;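 further: compound exposure lasted 3 days before fixation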;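 on nuclei count: percent of the per-plate median nuclei count of sample wells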); conditions: exon1htt(103Q)mCFP cell line, aggregate imaging, at 2 µM; inhibition of aggregation: stronger effect = higher value; nuclei count: measured here: cell count, toxicity
[3] = inhibitors of E-selectin induction by TNFa, primary screen, imaging, HUVEC, immunofluorescence, MLSMR starter and 10KST1 sets (AID 487;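 active means visually confirmed hit in the image check and inhibition above 20%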;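 on inhibition: signal is fraction of cell area covered by stained E-selectin grains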;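 on nuclei count: 100% = median nuclei count of all wells on the same plate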); conditions: HUVEC TNFalpha-induced E-selectin immunofluorescence imaging, at 2 µM; inhibition: stronger effect = higher value; nuclei count: measured here: cell number, toxicity
[4] = molecular target: Voltage-gated potassium channel subunit beta-2 (Rattus norvegicus) (UniProt P62483); assay: KvBeta enzyme negative modulators, primary screen, biochemical, NADPH fluorescence (AID 622;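 active means fluorescence slope higher than the sample average by over 3 SD, cut at about -0.22 in these data, passing the limit was not always enough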;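 further: slope of raw intensity against log time taken from 70 to 1610 s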); conditions: recombinant KvBeta, 4-cyanobenzaldehyde reduction, at 10 µM, stronger effect = higher value
Chain of Voltage-gated potassium channel subunit beta-2 (Rattus norvegicus) (P62483 whole entry, looked up): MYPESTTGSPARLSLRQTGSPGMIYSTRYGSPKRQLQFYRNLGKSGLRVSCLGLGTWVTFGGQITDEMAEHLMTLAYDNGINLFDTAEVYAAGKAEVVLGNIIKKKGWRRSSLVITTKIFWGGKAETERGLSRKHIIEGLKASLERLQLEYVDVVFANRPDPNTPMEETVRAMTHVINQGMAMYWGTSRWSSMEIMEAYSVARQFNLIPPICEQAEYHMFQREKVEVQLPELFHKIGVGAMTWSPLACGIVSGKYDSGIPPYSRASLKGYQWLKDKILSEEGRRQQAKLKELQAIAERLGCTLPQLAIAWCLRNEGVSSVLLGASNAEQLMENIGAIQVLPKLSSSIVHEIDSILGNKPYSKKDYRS

[5] = molecular target: Voltage-gated potassium channel subunit beta-2 (Rattus norvegicus) (UniProt P62483); assay: KvBeta positive modulators, primary screen, biochemical, NADPH fluorescence (AID 623;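 active means NADPH fluorescence slope more negative than the mean of all samples by about 3 SD, 99.7% confidence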;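 further: fluorescence intensity change per second fitted from 20 to 320 s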); conditions: Recombinant KvBeta, NADPH fluorescence decrease slope, 10 min; at 10 µM; stronger effect = lower value
[6] = molecular target: Alpha-2C adrenergic receptor (Homo sapiens) (UniProt P18825); assay: modulators of alpha2C/GIRK thallium flux, primary screen, cell-based, HEK293 alpha2C/GIRK1/2 (AID 624;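 active means fluorescence slope after compound addition differing from the mean of all screened samples at 99.7% confidence, in either direction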;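 further: slope of fluorescence ratio to pre-addition baseline per second over 15 to 24 s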); conditions: thallium flux BTC fluorescence, at 10 µM, actives lie on both sides
Chain of Alpha-2C adrenergic receptor (Homo sapiens) (P18825 whole entry, looked up): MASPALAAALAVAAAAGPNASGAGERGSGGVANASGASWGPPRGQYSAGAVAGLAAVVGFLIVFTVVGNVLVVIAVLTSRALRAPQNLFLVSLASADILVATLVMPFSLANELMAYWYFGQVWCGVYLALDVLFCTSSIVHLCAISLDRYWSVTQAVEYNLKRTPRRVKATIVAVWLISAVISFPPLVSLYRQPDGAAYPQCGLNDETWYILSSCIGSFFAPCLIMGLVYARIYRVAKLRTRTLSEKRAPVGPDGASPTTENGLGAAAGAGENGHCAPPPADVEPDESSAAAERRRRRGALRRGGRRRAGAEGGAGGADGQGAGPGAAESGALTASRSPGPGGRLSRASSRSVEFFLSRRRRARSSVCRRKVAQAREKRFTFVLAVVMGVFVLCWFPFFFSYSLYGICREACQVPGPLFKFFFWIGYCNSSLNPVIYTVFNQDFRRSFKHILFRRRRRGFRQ

[7] = inhibitors of Sendai virus-induced IRF3 signaling, primary screen, TLR/RLR signaling modifier project, cell-based, Sendai virus stimulus, luciferase, 10K MLSCN set (AID 602276;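 active means inhibition at or above 50% at 10 µM; inactive means inhibition below 50%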;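 further: firefly luciferase from ISG56 promoter only with Renilla not read in this screen; 0% = Sendai virus plus DMSO and 100% = medium plus DMSO without virus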); conditions: HEK293 RL24 IRF3 luciferase reporter, at 10 µM, stronger effect = higher value
[8] = inhibitors of poly I:C-induced TLR3 signaling, primary screen, cell-based, poly I:C stimulus, luciferase, 10K MLSCN set (AID 602277); conditions: HEK293-TLR3 RL24 IRF3 luciferase reporter, at 10 µM, stronger effect = higher value

| Compound | cell count [1] | inhibition [1] | inhibition of aggregation [2] | nuclei count [2] [%] | inhibition [3] | nuclei count [3] [%] | fluorescence slope [4] | NADPH fluorescence slope [5] | slope [6] | inhibition [7] | inhibition [8] |
| --- | --- | --- | --- | --- | --- | --- | --- | --- | --- | --- | --- |
| O=C(O)C1(c2ccc(Cl)cc2)CCC1 | 433 | 7.5% (inactive) | 1.5% (inactive) | 104 | -422% (inactive) | 158 | -0.461 (inactive) | 2.3e-05 (inactive) | 0.00643 (inactive) | 12.9% (inactive) | 21.3% (inactive) |
| CCNc1ccc(P(=S)(N(C)C)N(C)C)cc1 | 441 | 16.7% (inactive) | -8.4% (inactive) | 115 | -422% (inactive) | 153 | -0.622 (inactive) | -1.6e-05 (inactive) | 0.00749 (inactive) | 10.5% (inactive) | 26.1% (inactive) |
| CC(=NCCCN1CCOCC1)c1c(O)n(-c2ccccc2C)c(=O)[nH]c1=O | 377 | 3.3% (inactive) | -27.1% (inactive) | 107 | -21.8% (inactive) | 112 | -0.506 (inactive) | -3.5e-05 (inactive) | 0.00474 (inactive) | 7.9% (inactive) | 15% (inactive) |
| CCC(=NCCCN1CCOCC1)c1c(O)n(Cc2ccccc2)c(=O)[nH]c1=O | 481 | 0.8% (inactive) | 8.2% (inactive) | 101 | -36.6% (inactive) | 167 | -0.629 (inactive) | -2.2e-05 (inactive) | 0.00745 (inactive) | -4.98% (inactive) | 1.2% (inactive) |
| C[C@H]1CCCC(=O)CCC/C=C/c2cc(O)cc(O)c2C(=O)O1 | 420 | 6.1% (inactive) | 4.4% (inactive) | 93.9 | -42% (inactive) | 108 | -0.55 (inactive) | -7.2e-05 (inactive) | 0.00303 (inactive) | 13.5% (inactive) | 8.12% (inactive) |
| CCN1c2nc3ccccn3c(=O)c2CC2(C(=O)N(C)C(=O)N(C)C2=O)C1C (stereo unspecified) | 359 | 4.3% (inactive) | -17.6% (inactive) | 104 | -34% (inactive) | 114 | -0.482 (inactive) | 1.6e-06 (inactive) | 0.00491 (inactive) | 19% (inactive) | 19.6% (inactive) |
| Cc1cc(C)c(C(=O)CN2CCOCC2)c(C)c1 | 408 | 7.3% (inactive) | 7.9% (inactive) | 89.5 | -77.5% (inactive) | 115 | -0.419 (inactive) | -0.000154 (inactive) | 0.00628 (inactive) | 13.2% (inactive) | 24.8% (inactive) |
| Cc1ccc(OCC(=O)NCCN2CCN(C(=O)COc3ccc(C)cc3)CC2)cc1 | 635 | -0.2% (inactive) | 9.1% (inactive) | 94.7 | -103% (inactive) | 103 | -0.611 (inactive) | -2.9e-05 (inactive) | 0.00522 (inactive) | -9.99% (inactive) | -18.3% (inactive) |
| Cc1ccc(CC2C(=O)N(C)C(=O)N(C)C2=O)s1 | 451 | 2.6% (inactive) | 2% (inactive) | 109 | 40.2% (inactive) | 101 | -0.471 (inactive) | -4.3e-05 (inactive) | 0.00411 (inactive) | 1.08% (inactive) | 25% (inactive) |
| N=C(N)c1c(O)n(C2CCCCC2)c(=O)n(C2CCCCC2)c1=O | 460 | -13.4% (inactive) | -10.9% (inactive) | 102 | -11% (inactive) | 89.8 | -0.502 (inactive) | -1.1e-05 (inactive) | 0.00599 (inactive) | 16.7% (inactive) | 31.3% (inactive) |
| CCOP(=S)(OCC)c1ccc(N(C)C)cc1 | 670 | -1% (inactive) | 18.4% (inactive) | 68.7 | -113% (inactive) | 117 | -0.572 (inactive) | 3.8e-05 (inactive) | 0.00443 (inactive) | -17.4% (inactive) | -4.41% (inactive) |
| Nc1ccnn1C1CCNCC1 | 285 | 2.4% (inactive) | 6.2% (inactive) | 99.6 | -43.8% (inactive) | 127 | -0.541 (inactive) | 2.9e-05 (inactive) | 0.00512 (inactive) | 5.24% (inactive) | 17.3% (inactive) |
| CCN1c2nc3c(C)cccn3c(=O)c2CC2(C(=O)N(C)C(=O)N(C)C2=O)C1C (stereo unspecified) | 413 | 8.9% (inactive) | 8.3% (inactive) | 100 | 19.8% (inactive) | 111 | -0.477 (inactive) | -5.3e-05 (inactive) | 0.00711 (inactive) | 16.5% (inactive) | 17.7% (inactive) |
| CCCNC(=O)c1c(N)n(Cc2ccc3c(c2)OCO3)c2nc3ccccc3nc12 | 699 | -14.7% (inactive) | -5.3% (inactive) | 104 | -9.2% (inactive) | 107 | -0.559 (inactive) | -2.1e-05 (inactive) | 0.00324 (inactive) | 19.3% (inactive) | 24.3% (inactive) |
| CC(=O)Nc1ccc(OC(=O)c2ccccc2N)cc1 | 292 | -3.4% (inactive) | -8.5% (inactive) | 76.3 | -96.3% (inactive) | 111 | -0.447 (inactive) | -1.3e-05 (inactive) | 0.00336 (inactive) | 3.45% (inactive) | 27.2% (inactive) |
| c1ccc(C2CC3CC(c4ccco4)N2O3)cc1 (stereo unspecified) | 301 | -1.4% (inactive) | 0% (inactive) | 108 | -68.5% (inactive) | 118 | -0.514 (inactive) | -2.8e-05 (inactive) | 0.00573 (inactive) | 9.13% (inactive) | 16.9% (inactive) |
| O=C1OCCC1NC1=NCCC1 (stereo unspecified) | 571 | -9.6% (inactive) | -1.8% (inactive) | 106 | -16.4% (inactive) | 101 | -0.45 (inactive) | -5e-05 (inactive) | 0.00554 (inactive) | -0.849% (inactive) | 13.5% (inactive) |
| CCN1CCN(C(=O)COc2cc(=O)n(CC)c3ccccc23)CC1 | 357 | 0% (inactive) | -14.7% (inactive) | 99.2 | -7.3% (inactive) | 115 | -0.386 (inactive) | -4.3e-05 (inactive) | 0.00614 (inactive) | 3.27% (inactive) | 36.3% (inactive) |
| O=C(NCc1ccccn1)c1ccccc1Cl | 627 | -0.6% (inactive) | 2.9% (inactive) | 111 | -26.1% (inactive) | 92.5 | -0.532 (inactive) | -5.9e-05 (inactive) | 0.00536 (inactive) | 10.8% (inactive) | 10.8% (inactive) |
| CCCCCCC(N)CC(=O)O (stereo unspecified) | 689 | 2.4% (inactive) | -9.8% (inactive) | 116 | 42.8% (inactive) | 80.1 | -0.456 (inactive) | -3e-05 (inactive) | 0.00377 (inactive) | 9.07% (inactive) | 28% (inactive) |
| CC(=NCc1ccc2c(c1)OCO2)c1c(O)n(C)c(=O)n(C)c1=O | 629 | -10.8% (inactive) | 0.7% (inactive) | 94.1 | 5.3% (inactive) | 97.5 | -0.409 (inactive) | 1.3e-05 (inactive) | 0.00333 (inactive) | 20.7% (inactive) | 25.9% (inactive) |
| O=c1c2ccccc2nc(CSc2ncnc3nc[nH]c23)n1-c1ccccc1 | 546 | 2.3% (inactive) | 2.9% (inactive) | 106 | -123% (inactive) | 103 | -0.492 (inactive) | -9.1e-05 (inactive) | 0.00489 (inactive) | -0.567% (inactive) | 13.7% (inactive) |
| O=C(CN1C2CCC1CC(O)(c1cccnc1)C2)Nc1ccc2c(c1)OCO2 (stereo unspecified) | 414 | 7.5% (inactive) | -3.4% (inactive) | 104 | -176% (inactive) | 115 | -0.591 (inactive) | 5.6e-07 (inactive) | 0.00303 (inactive) | 15% (inactive) | 22.4% (inactive) |
| O=P(OCC(F)(F)C(F)F)(N1CCCCC1)N1CCCCC1 | 336 | -10.1% (inactive) | -9.4% (inactive) | 121 | -152% (inactive) | 134 | -0.5 (inactive) | 2.3e-05 (inactive) | 0.00426 (inactive) | 7.79% (inactive) | 9.95% (inactive) |
| O=C(Cn1ncc2c3ccccc3n(Cc3ccc(F)cc3)c2c1=O)N1CCC2(CC1)OCCO2 | 454 | 2.9% (inactive) | -17.5% (inactive) | 74.9 | -167% (inactive) | 130 | -0.295 (inactive) | -5.2e-05 (inactive) | 0.00589 (inactive) | 7.71% (inactive) | 2.33% (inactive) |
| COc1ccc(OC)c(N2C(=O)NC(=O)C(CCc3ccncc3)(CCc3ccncc3)C2=O)c1 | 397 | 1% (inactive) | -24.7% (inactive) | 107 | -73% (inactive) | 115 | -0.329 (inactive) | -2.9e-06 (inactive) | 0.00479 (inactive) | 10.1% (inactive) | 12% (inactive) |
